A selection: hits, their analogues and other compounds. The true share with any hit is near 1.8%.
MBD2 inh: inhibitors of MBD2 binding to methylated DNA, primary screen, biochemical, TR-FRET, DNA-binding domain, human | AID 686964, 2013 | Methyl-CpG-binding domain protein 2 (Homo sapiens), Q9UBB5 | inhibition, % at 4.4 µM | MBD2 binding to methylated oligonucleotide | actives 0.31% (n = 370,000); in the data active = inhibition above about 13%
Neddyl block: inhibitors of cullin neddylation, primary screen, biochemical, TR-FRET, uHTS, NAE and Ubc12. calls only at 25 µM. actives 0.58% (n = 360,000). AID 651699, 2012; in the data active = inhibition above about 36%
UBC13 polyUb: UBC13 polyubiquitin chain formation inhibitors, primary screen, biochemical, TR-FRET, uHTS; actives 0.47% (n = 330,000); inhibition, % at 20 µM; in the data active = inhibition above about 45%, passing the limit was not always enough
UHRF1 binding: UHRF1 methylated DNA binding inhibitors, primary screen, counter-screen for MBD2 inhibitor project, biochemical, TR-FRET, human UHRF1, single concentration. UHRF1 binding to methylated oligo. inhibition, % at 4.4 µM. actives 0.75% (n = 370,000). E3 ubiquitin-protein ligase UHRF1 (Homo sapiens), Q96T88; in the data active = inhibition above about 21%;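 note: UHRF1 SRA domain binding a hemimethylated CpG hairpin DNA probe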
A number is an active result; . = inactive; / = not tested or not shown; + = active, no number; ! = not confirmed by another sample.

SMILES	MBD2 inh	Neddyl block	UBC13 polyUb	UHRF1 binding
Cc1ccnc(NCc2cc(Cl)ccc2O)c1	.	.	/	.
COc1ccccc1-c1nc(C#N)c(N2CCN(Cc3ccccc3)CC2)o1	.	+	.	.
O=C(Nc1ccc2c(c1)OCCO2)c1cccs1	.	.	.	.
N#CC12COC3(CCCCC3C1(C#N)C#N)OC2=N (centres undefined)	.	+	.	.
O=C1SC(SCc2ccccc2)=N/C1=C\c1ccco1	.	.	.	29.2
CCCC(=O)Oc1ccc(N(C(=O)CCC)S(=O)(=O)c2cccs2)cc1	.	.	.	.
O=C(COC(=O)c1ccc[nH]c1=O)NC1CCCCCCC1	.	.	.	.
COc1ccc(N/C(=N\c2nc(C)cc(C)n2)NC(=O)C(C)C)cc1OC	.	.	.	.
CN(c1ccccc1C(=O)N1CCN(Cc2ccc3c(c2)OCO3)CC1)S(C)(=O)=O	.	.	.	.
CSc1ccc(/C=C/C(=O)OCC(=O)NCC2CCCO2)cc1 (centres undefined)	.	+	.	.
COc1cc(C)ccc1OCC(=O)OCC(=O)c1cc(C)n(CC2CCCO2)c1C (centres undefined)	.	.	.	.
O=C1CN(C(=O)CNCc2ccc(Cl)cc2)c2ccccc2N1	.	.	.	62.4
CC(C)CC(=O)NCCCCc1ccccc1	.	.	.	21.0
S=c1[nH]nc(-c2cc(-c3ccccc3)n[nH]2)n1/N=C/c1ccc(Cl)cc1	.	.	.	.
CCC(C)OC(=O)C1C(c2ccccc2)C(C(=O)O)C1c1ccccc1 (centres undefined)	.	.	.	.
COC(=O)c1ccccc1NC(=O)CN1CCN(c2ccccn2)CC1	.	.	.	.
C/C(=N\NC(=O)c1ccccc1C)c1ccc(NC(=O)c2cccs2)cc1	.	.	.	39
COc1ccc(Cl)cc1C(=O)NCCN(C)C	.	.	.	.
O=S(=O)(NCc1ccc2c(c1)OCO2)c1ccc2c(c1)oc1ccccc12	.	.	.	29
O=C(C1=C(O)C(=O)N(c2nc3ccc(Cl)cc3s2)C1c1ccco1)c1ccco1 (centres undefined)	.	.	.	24.4
CCOc1ccc(N(C)Cc2cc(=O)oc3ccc(OCC)cc23)cc1	.	.	.	22
CCN(CC)c1ccc2cc(C(N)=O)c(=O)oc2c1	.	+	.	.
O=C(CSc1c2c(nc3cc(Cl)ccc13)CCCC2)NCCN1CCOCC1	.	.	.	.
Cc1cc(C)c(-c2cc(NC(=O)COC(=O)c3ccc(NC(=O)CC#N)cc3)n(-c3ccccc3)n2)cc1C	.	.	.	26
CC(C)Oc1cc(F)ccc1-c1cc(C(=O)NCc2cccs2)[nH]n1	.	.	/	.
SMILES	MBD2 inh	Neddyl block	UBC13 polyUb	UHRF1 binding
C#CCOCCOCCOCCNc1nc(N2CCN(C(=O)[C@H](CCCCN)n3cc([C@@H](N)CC(C)C)nn3)CC2)nc(N2CCN(C(=O)[C@H](Cc3cc4ccccc4[nH]3)n3cc([C@@H](N)CC(C)C)nn3)CC2)n1	.	/	/	.
Cc1cccc(N/C=C(\[N+](=O)[O-])S(=O)(=O)c2ccccc2)c1C	.	.	.	50
Nc1ccc2c(c1)C/C(=C/c1ccco1)C2=O	24.5	.	.	68.6
Cn1c(C(=O)N2CCCC(C(=O)NCCCSC3CCCCC3)C2)cc2sccc21 (centres undefined)	.	.	.	60.9
Cc1cc(C)n2nc(C(=O)NCc3ccco3)cc2n1	.	+	.	.
O=C(NCc1ccco1)Nc1ccc(Br)cc1	.	.	.	.
CCN1CCN(Cc2ccc(NC(=O)c3ccc(C)c(NC(=O)N4CCNC4=O)c3)cc2C(F)(F)F)CC1	.	.	.	22.6!
O=C(O)C1Nc2c(Cl)cc(Cl)cc2C2C=CCC12 (centres undefined)	/	.	/	/
COc1cc2oc3cc(C#Cc4ccc(N)cc4)ccc3c(=O)c2cc1OC	.	.	.	.
O=C(Nc1cccc(S(=O)(=O)N2CCOCC2)c1)c1ccc2ccccc2n1	.	.	.	22.0
CCOc1ccccc1C(=O)NCC(=O)NNC(=O)c1cccs1	.	.	.	21
CCc1nnc(NC(=O)C23CC4CC(CC(C4)C2)C3)s1	.	.	.	.
Cc1cccc(OCC(=O)N(Cc2nnc(-c3ccccc3Cl)o2)C2CC2)c1	.	.	.	68
CC(NC(=O)c1ccc(CS(=O)(=O)c2cccc(C(F)(F)F)c2)o1)c1ccc2c(c1)OCCO2 (centres undefined)	.	.	.	41.5
N#CC1(C#N)COC23CCCCC2C1(C#N)C(=N)O3 (centres undefined)	.	+	.	.
Cc1ccc(C(=O)OCC(=O)NC(=O)c2cccn2C)cc1	.	.	.	.
S=c1[nH]nc(-c2cc(-c3ccccc3)n[nH]2)n1N=Cc1cccc(Oc2ccccc2)c1	.	/	/	.
S=c1[nH]nc(-c2cc(-c3ccccc3)n[nH]2)n1/N=C/c1cccc(Cl)c1	.	+	.	.
NS(=O)(=O)c1ccc(NC(=O)/C=C/c2ccco2)cc1	.	.	.	.
CC1=C(C(=O)OC(C)C)C(c2cccnc2)C2=C(CCCC2=O)N1 (centres undefined)	.	/	.	90.8
CS(=O)(=O)N1CCCC(C(=O)NC2CCCCCCC2)C1 (centres undefined)	.	.	.	.
N#Cc1c(-c2ccccc2)nc(SCc2cccc(Cl)c2)[nH]c1=O	.	.	.	.
COc1ccc(CCNC(=O)CSc2cc(=O)[nH]c(N)n2)cc1OC	.	.	.	23.5
O=C(O)c1cc(O)c2c(c1)C(=O)c1cc(O)cc(O)c1C2=O	.	.	.	26.3
COc1ccc2cc1Oc1ccc(cc1)CC1c3c(cc(OC)c4c3Oc3cc5c(cc3O4)CCNC5C2)CCN1C (centres undefined)	/	.	110.1	/
SMILES	MBD2 inh	Neddyl block	UBC13 polyUb	UHRF1 binding
C#CCOCCOCCOCCNc1nc(N2CCN(C(=O)[C@H](CCC(=O)O)n3cc(C(N)[C@H](C)CC)nn3)CC2)nc(N2CCN(C(=O)[C@H](Cc3cc4ccccc4[nH]3)n3cc(C(N)[C@H](C)CC)nn3)CC2)n1 (some centres undefined)	/	/	.	/
C#CCOCCOCCOCCNc1nc(N2CCN(C(=O)C([C@@H](C)CC)n3cc(C(N)Cc4ccc(O)cc4)nn3)CC2)nc(N2CCN(C(=O)[C@H](CCC(=O)O)n3cc(C(N)CC(C)C)nn3)CC2)n1 (some centres undefined)	.	.	.	.
COc1ccc(-c2nc3c(=O)n(C)c(=O)[nH]c3n2CCc2ccccc2)cc1	/	/	.	/
COC(=O)c1ccc(=O)n(CC(=O)c2ccc(Cl)cc2)c1	.	.	.	26.8
O=C(O)CSCCc1ccccn1	.	.	.	21.2
Cn1c(N)c(-c2nc3cccnc3n2C)sc1=S	.	/	.	24.2
Cc1ccc(NC(=O)Cn2c(=O)c3cccn3c3ccccc32)cc1	.	.	.	.
Cn1nc(C(F)(F)F)c(C#N)c1N1CCN(c2ccccc2)CC1	.	.	.	.
COC(=O)C1=C(C)NC(=S)NC1c1ccc(-c2ccccc2C(=O)OC)o1 (centres undefined)	.	.	.	21.9
COc1ccc(NC(=O)c2cnc(SC)nc2)cc1	.	.	.	.
Cc1noc(C)c1S(=O)(=O)Nc1ccc(C(=O)NC2CCCCCC2)cc1	.	.	.	21
CO/N=C(\C(=O)N[C@@H]1C(=O)N2C(C(=O)O)=C(COC(N)=O)CS[C@H]12)c1ccco1	.	.	.	25
CC(=O)c1ccc(-c2ccc(C(=O)N3CCC(C(N)=O)CC3)o2)cc1	.	+	.	.

Screening data: PubChem, several laboratories
